# According to PubChem BioAssay (NCI):
# This is part of a sample that, as a whole, favours compounds with a hit. Of some 83,000 tested, about 20% had one in any assay.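 Single-concentration screen, 48 h exposure, 96-well plates. Endpoint: percent growth. Below 10 = active.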 Calls of active or inactive are those of the source.
# Test system: HL-60(TB) leukemia
# Experiment: NCI-60 one-dose screen, 48 h (100 = growth as untreated, 0 = no growth, -100 = all killed)
# Conditions: 10 µM unless noted
row,SMILES,growth
1,COc1cc(N2C(=O)c3nccnc3C2=O)cc(OC)c1OC,90.3% (inactive)
2,O=c1ccn(C2CCCO2)c(=O)[nH]1 (stereo not given),111% (inactive)
3,Cn1ccnc1C(=O)/C=C/c1ccc(C(=O)Nc2ccccc2F)cc1,5.22% (active)
4,Cc1c(Cl)cc(Cl)c(N)c1Cl,102% (inactive)
5,COc1cc2nc(Nc3cccc(Cl)c3)nc(N)c2cc1OC,87.1% (inactive)
6,CCS(=O)(=O)OCCO[C@H]1Cc2cc3ccc(=O)oc3cc2OC1(C)C,106% (inactive)
7,COCCOc1cc2ncnc(N3CCN(c4cc(S(C)(=O)=O)c(C)cc4Cl)CC3)c2cc1OCCOC,97.4% (inactive)
8,C=C(C)CCC(C)N1CCC(N2CCC(C(=O)NCCc3ccccc3)CC2)CC1 (stereo not given),27.4% (inactive)
9,COc1ccc(NC(=O)c2ccccc2-c2ccccc2)c(C(N)=O)c1,-17.9% (active)
10,Cc1nn(-c2ccc(F)cc2)c2ncnc(Nc3ccc(NC(=O)Nc4ccc(Cl)c(C(F)(F)F)c4)cc3)c12,13.2% (inactive)
11,Nc1n[nH]c2cc(F)c([C@@H]3Nc4ccc5[nH]ncc5c4[C@H]4C5CCC(C5)[C@@H]34)cc12 (stereo not given in full),-22.4% (active)
12,COc1ccc2c(c1)OC(N(C(C)=O)C(C)=O)=C(C#N)C2c1ccc(F)cc1 (stereo not given),-18.9% (active)
13,O=C(O)/C=C\C(=O)Nc1cccc2ccccc12,56.7% (inactive)
14,O=C1C=CC(n2cc(F)c(=O)[nH]c2=O)O1 (stereo not given),45.3% (inactive)
15,Cc1nc2sc(C(=O)Nc3cccc(Br)c3)c(N)c2cc1C(O)c1ccccc1 (stereo not given),-27.4% (active)
16,Clc1ccc(Oc2ccc(Nc3ncnc4onc(-c5ccccc5)c34)cc2)c(Cl)c1,100% (inactive)
17,O=C(CCCCNC(=O)c1nc(-c2ccccc2)n(-c2ccccc2)n1)NO,97% (inactive)
18,CCCc1c(OC(=O)c2ccccc2)nc2[nH]c(=O)sc2c1C,98% (inactive)
19,COC1=C(C)C(=O)c2c(c(CCCl)c3n2CCC3O)C1=O (stereo not given),50.3% (inactive)
20,O=C1C=CC(=O)N1c1ccccc1N1C(=O)C=CC1=O,31.7% (inactive)

row,SMILES,growth
1,CCCCC(O)Cn1ncc(C(=O)OCC)c1NC(=O)NCc1ccccc1C(F)(F)F (stereo not given),76.3% (inactive)
2,Clc1cccc(Cl)c1C(Nc1nc2ccccc2s1)Nc1nc2ccccc2s1,105% (inactive)
3,O=Nc1ccccc1N=O,78.3% (inactive)
4,O=C1CC23OC(C(O)c4ccccc4N12)C1C(c2ccccc2)=NOC13 (stereo not given),8.01% (active)
5,CCNCCNc1cc(C2CCCC2)c(C#N)c2nc3ccccc3n12,-59.3% (active)
6,N#CC1=C(/N=C/c2ccccc2)Oc2c(ccc3ccccc23)C1c1ccc([N+](=O)[O-])cc1 (stereo not given),99.1% (inactive)
7,O=C(Nc1cccc2ccccc12)c1cc2c(cc1Br)OCO2,75.9% (inactive)
8,CNCCCC12CCC(c3ccccc31)c1ccccc12,71% (inactive)
9,CCNC(=O)N1CCc2c(Cl)c3c(c(OC)c2[C@@H]1[C@H]1OCc2c1ccc(OC)c2OC)OCCO3,-2.42% (active)
10,Cc1cc(N=O)cc(C(C)(C)C)c1O,99.6% (inactive)
11,CC/C=C1/C(=O)C=C[C@@H]1C/C=C\CCCC(=O)OC,5.31% (active)
12,CC(C)c1nc2ccccc2n1CC(=O)N/N=C/c1cccc(O)c1,86.5% (inactive)
13,COc1ccc(/C=N/NC(=O)COCC(=O)N/N=C/c2ccc(OC)cc2)cc1,102% (inactive)
14,CC(C)[C@@H](C)/C=C/[C@@H](C)[C@H]1CCC2=C3C=CC4=CC(=O)CC[C@]4(C)[C@H]3CC[C@@]21C,93.9% (inactive)
15,O=C1NCCS(=O)(=O)/C1=C\C=C\c1cccc(C(F)(F)F)c1,1.71% (active)
16,CC(C)=CCC[C@H](C)c1ccc(C)c2c1OCN(CCO)C2,90.8% (inactive)
17,CCOC(=O)C1C(=O)OC2CCCCC21 (stereo not given),98.5% (inactive)
18,Cn1cc(C(=O)NCCC(=N)N)cc1NC(=O)CN=C(N)N,102% (inactive)
19,COc1ccc2c(c1)c(-c1nc(-c3ccc4ccccc4c3)cs1)cn2C,85.7% (inactive)
20,O=c1c2cccc3c(N4CCCC4)ccc(c32)c2nc3ccccc3n12,72% (inactive)
